# PubChem BioAssay (NCATS)
# Records with an inconclusive call do not appear. A call without a number means that no potency is given here. The source made the active and inactive calls. Unless noted, calls follow the shape of the dose curve; as a rule, active = well fitted curve in the direction sought with a large enough effect; inconclusive = small, poorly fitted or top-dose-only effect, or another doubt; inactive = no such curve, though single readings can be large; an effect the other way counts as inactive or inconclusive.
# Columns and labels:
# [1] = P-glycoprotein substrates identified in KB-8-5-11 adenocarcinoma cell line, qHTS therapeutic library screen (AID 1346987); also: nearly all actives have a fitted effect of over 65% in size
# Summary of the method: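 Human cervical adenocarcinoma KB-8-5-11 cells, selected in colchicine to over-express P-gp and assayed without it, were exposed for 72 h to titrated compounds. An ATP-based luminescent viability signal gave AC50.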
# [2] = Primary qHTS for inhibitors of nuclear receptor binding SET domain protein 2 (NSD2) in an isogenic RCH-ACV NSD2 p.E1099K mutant (9B) (AID 1645876); also: potency is read from the fitted curve at half-maximal effect; nearly all actives have a fitted effect of over 70% in size
# [3] = target: Glutathione peroxidase 1 (Homo sapiens) (UniProt P07203); experiment: Primary qHTS Assay for Inhibitors of Recombinant Selenoprotein Glutathione Peroxidase 1 (GPX1) (AID 1845191); also: nearly all actives have a fitted effect of over 65% in size
# Glutathione peroxidase 1 (Homo sapiens), sequence (P07203 whole entry, looked up): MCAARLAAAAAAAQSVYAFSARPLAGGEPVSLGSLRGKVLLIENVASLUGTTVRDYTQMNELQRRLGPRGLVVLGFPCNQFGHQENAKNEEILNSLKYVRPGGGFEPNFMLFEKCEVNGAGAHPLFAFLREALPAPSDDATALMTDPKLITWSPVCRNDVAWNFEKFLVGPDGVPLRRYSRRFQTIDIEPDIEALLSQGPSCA
# Summary of the method: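 GPX1 10 nM, GR 100 nM, GSH 1 mM, NADPH 0.5 mM, CHP 0.5 mM (final). 30-min cpd preincubation, RT. Ex340/Em450 read t=0, t=15 min.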
# [4] = target: N-terminal Xaa-Pro-Lys N-methyltransferase 1 (Homo sapiens) (UniProt Q9BV86); experiment: Confirmatory qHTS for Inhibitors of N-terminal methyltransferase 1 (NTMT1): MTaseGlo Assay (AID 1645874); also: potency is read from the fitted curve at half-maximal effect; nearly all actives have a fitted effect of over 65% in size
# N-terminal Xaa-Pro-Lys N-methyltransferase 1 (Homo sapiens), sequence (Q9BV86 whole entry, looked up): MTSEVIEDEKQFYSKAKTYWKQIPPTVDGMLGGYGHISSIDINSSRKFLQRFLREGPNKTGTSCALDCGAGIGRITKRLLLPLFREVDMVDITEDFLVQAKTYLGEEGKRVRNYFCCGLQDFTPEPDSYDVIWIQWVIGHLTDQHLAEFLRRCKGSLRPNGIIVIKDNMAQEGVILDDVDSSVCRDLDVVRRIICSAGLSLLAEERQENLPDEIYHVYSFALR
# Summary of the method: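 MTase-Glo luminescence measured SAH formed by 125 nM NTMT1 from 100 uM SAM and 1 uM SPKRIA peptide over 30 min at room temperature, following 15 min compound preincubation. Percent inhibition against no-enzyme and DMSO controls gave 4-parameter Hill fits.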
# [5] = target: Catechol O-methyltransferase (Homo sapiens) (UniProt P21964); experiment: Confirmatory Screen for Target Class Profiling of Small Molecule Inhibitors of Methyltransferases (AID 1745852; calls by dose curve; also: potency is read from the fitted curve at half-maximal effect); settings: MTase-Glo luminescence, SAH detection, recombinant enzyme; measured here: COMT max response; stronger effect = lower value
# Catechol O-methyltransferase (Homo sapiens), sequence (P21964 whole entry, looked up): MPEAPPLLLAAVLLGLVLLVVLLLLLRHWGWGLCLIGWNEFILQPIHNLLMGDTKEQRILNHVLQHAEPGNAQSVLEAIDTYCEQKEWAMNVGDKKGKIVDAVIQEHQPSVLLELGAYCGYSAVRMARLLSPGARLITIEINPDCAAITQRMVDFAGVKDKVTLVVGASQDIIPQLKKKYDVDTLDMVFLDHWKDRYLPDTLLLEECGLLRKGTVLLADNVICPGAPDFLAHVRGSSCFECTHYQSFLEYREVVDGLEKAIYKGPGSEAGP
# [6] = target: Guanidinoacetate N-methyltransferase (Homo sapiens) (UniProt Q14353); experiment: as above; settings: activity change, negative = inhibition: at 57.3 µM (top of the series) unless noted
# [7] = target: Nicotinamide N-methyltransferase (Homo sapiens) (UniProt P40261); experiment: as above; settings: MTase-Glo luminescence, SAH detection, recombinant enzyme; measured here: NNMT max response; stronger effect = lower value
# Nicotinamide N-methyltransferase (Homo sapiens), sequence (P40261 whole entry, looked up): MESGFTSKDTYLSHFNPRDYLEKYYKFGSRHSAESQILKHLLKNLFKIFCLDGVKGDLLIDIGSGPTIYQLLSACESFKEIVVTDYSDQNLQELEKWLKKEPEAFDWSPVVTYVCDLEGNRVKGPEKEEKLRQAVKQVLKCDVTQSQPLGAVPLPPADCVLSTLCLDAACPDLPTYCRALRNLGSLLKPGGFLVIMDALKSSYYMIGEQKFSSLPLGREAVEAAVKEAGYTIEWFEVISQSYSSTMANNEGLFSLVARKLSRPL
# [8] = target: Phenylethanolamine N-methyltransferase (Homo sapiens) (UniProt P11086); experiment: as above; settings: MTase-Glo luminescence, SAH detection, recombinant enzyme; measured here: PNMT max response; stronger effect = lower value
# Phenylethanolamine N-methyltransferase (Homo sapiens), sequence (P11086 whole entry, looked up): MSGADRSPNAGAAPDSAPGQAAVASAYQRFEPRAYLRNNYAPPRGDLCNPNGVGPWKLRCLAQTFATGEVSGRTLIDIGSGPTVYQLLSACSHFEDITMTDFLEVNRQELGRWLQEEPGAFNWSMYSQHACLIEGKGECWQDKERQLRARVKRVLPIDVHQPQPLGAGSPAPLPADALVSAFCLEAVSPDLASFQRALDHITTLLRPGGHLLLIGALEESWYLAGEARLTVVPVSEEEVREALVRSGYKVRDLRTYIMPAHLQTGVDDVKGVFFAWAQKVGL
Structure (SMILES),Potency [1],Potency [2],Potency [3],Potency [4],activity [5] [%],Potency [6],activity [7] [%],activity [8] [%]
O=Nc1c2[nH]c3ccccc3nc-2c2ccccc12,inactive,13 µM (active),inactive,–,–,–,–,–
CN(C)c1ccc(Nc2c3ccc(NC(=O)CCN4CCCC4)cc3nc3cc(NC(=O)CCN4CCCC4)ccc23)cc1,inactive,–,inactive,6.49 µM (active),-13,24.1 µM (active),-39.2,-14.2
O=C1NCCCc2c1oc1ccc(O)cc21,inactive,–,inactive,–,–,–,–,–
